Assay results from PubChem BioAssay AID1159580 (chemical genetic matrix, 2015).
The campaign covered roughly 5,500 compounds. About 2,000 (36%) were called active. Not shown: some 18% with an inconclusive outcome. This is one part of the list. A number with no mark means an inactive call. No stated cut-off is given here; in the data, active means normalized growth mostly below about 0.91 (no sharp cut-off); inconclusive means no clear call, values can overlap the other calls; inactive means mostly above about 0.92.

Assay: chemical genetic growth profiling, strain panel (AID 1159580);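 further: tested at 20 µM; growth read once vehicle control cultures reached saturation at 30 °C; 1 = growth at the plate median or of vehicle wells; lower values mean less growth of the strain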
Conditions: S. cerevisiae deletion strains, growth OD

CC(C)(OC(=O)c1ccccc1)[C@@H]1Cc2cc3ccc(=O)oc3cc2O1
normalized growth (locus YBR021W, strain FUR4, hits give low values): 0.939
normalized growth (locus YBR229C, strain ROT2, hits give low values): 0.986
normalized growth (locus YCL029C, strain bik1, hits give low values): 1.01
normalized growth (locus YDL035C, strain GPR1, hits give low values): 0.927
normalized growth (locus YDL074C, strain BRE1, hits give low values): 0.95
normalized growth (locus YDL101C, strain DUN1, hits give low values): 0.975
normalized growth (locus YDL185W, strain tfp1, hits give low values): 0.956
normalized growth (locus YDL192W, strain arf1, hits give low values): 0.982
normalized growth (locus YDR101C, strain arx1, hits give low values): 0.975
normalized growth (locus YDR150W, strain NUM1, hits give low values): 0.989
normalized growth (locus YDR162C, strain NBP2, hits give low values): 0.834 (active)
normalized growth (locus YDR318W, strain mcm21, hits give low values): 0.954
normalized growth (locus YDR388W, hits give low values): 0.994
normalized growth (locus YDR502C, strain sam2, hits give low values): 0.956
normalized growth (locus YEL061C, strain CIN8, hits give low values): 0.992
normalized growth (locus YER110C, hits give low values): 0.973
normalized growth (locus YER155C, strain BEM2, hits give low values): 0.999
normalized growth (locus YER167W, strain BCK2, hits give low values): 0.991
normalized growth (locus YGL078C, strain dbp3, hits give low values): 0.957
normalized growth (locus YGL086W, strain mad1, hits give low values): 0.987
normalized growth (locus YGL248W, strain PDE1, hits give low values): 0.94
normalized growth (locus YGR078C, strain PAC10, hits give low values): 0.945
normalized growth (locus YGR135W, strain pre9, hits give low values): 0.951
normalized growth (locus YGR229C, strain SMI1, hits give low values): 0.885
normalized growth (locus YGR252W, strain gcn5, hits give low values): 0.805
normalized growth (locus YHR030C, strain SLT2, hits give low values): 0.989
normalized growth (locus YHR079C, strain IRE1 (second series), hits give low values): 1
normalized growth (locus YHR094C, strain hxt1, hits give low values): 1
normalized growth (locus YHR129C, strain ARP1, hits give low values): 0.989
normalized growth (locus YHR200W, strain rpn10, hits give low values): 0.976
normalized growth (locus YIL066C, strain RNR3, hits give low values): 0.927
normalized growth (locus YIL073C, strain SPO22, hits give low values): 0.945
normalized growth (locus YIL125W, strain kgd1, hits give low values): 1
normalized growth (locus YIR030C, strain dcg1, hits give low values): 0.988
normalized growth (locus YJL095W, strain BCK1, hits give low values): 0.89
normalized growth (locus YJL134W, strain LCB3, hits give low values): 0.989
normalized growth (locus YJL168C, strain set2, hits give low values): 0.983
normalized growth (locus YJL187C, strain SWE1 (second series), hits give low values): 0.958
normalized growth (locus YJR043C, strain POL32, hits give low values): 0.978
normalized growth (locus YJR075W, strain HOC1, hits give low values): 0.976
normalized growth (locus YKL009W, strain mrt4, hits give low values): 0.958
normalized growth (locus YKL068W, hits give low values): 0.992
normalized growth (locus YKL085W, strain MDH1 (second series), hits give low values): 1
normalized growth (locus YKL085W, strain MDH1, hits give low values): 1
normalized growth (locus YKR001C, strain vps1, hits give low values): 0.997
normalized growth (locus YLR039C, strain RIC1, hits give low values): 1.05
normalized growth (locus YLR058C, strain SHM2, hits give low values): 0.975
normalized growth (locus YLR102C, strain apc9, hits give low values): 0.984
normalized growth (locus YLR262C, strain YPT6, hits give low values): 1.02
normalized growth (locus YLR268W, strain sec22, hits give low values): 0.977
normalized growth (locus YLR330W, strain CHS5, hits give low values): 0.976
normalized growth (locus YLR342W, strain FKS1 (second series), hits give low values): 1.01
normalized growth (locus YLR371W, strain rom2, hits give low values): 0.994
normalized growth (locus YLR418C, strain cdc73, hits give low values): 0.828 (active)
normalized growth (locus YML016C, strain PPZ1, hits give low values): 0.982
normalized growth (locus YML032C, strain rad52, hits give low values): 0.97
normalized growth (locus YML124C, strain tub3, hits give low values): 0.974
normalized growth (locus YMR078C, strain ctf18, hits give low values): 0.976
normalized growth (locus YMR223W, strain ubp8, hits give low values): 0.945
normalized growth (locus YMR307W, strain GAS1, hits give low values): 0.895
normalized growth (locus YNL067W, strain RPL9B, hits give low values): 0.96
normalized growth (locus YNL128W, strain TEP1, hits give low values): 0.981
normalized growth (locus YNL233W, strain BNI4, hits give low values): 0.968
normalized growth (locus YNL250W, strain rad50, hits give low values): 0.991
normalized growth (locus YNL271C, strain bni1, hits give low values): 0.938
normalized growth (locus YNL298W, strain CLA4, hits give low values): 0.942
normalized growth (locus YNL307C, strain MCK1, hits give low values): 0.975
normalized growth (locus YNL322C, strain KRE1, hits give low values): 0.984
normalized growth (locus YNR052C, strain pop2, hits give low values): 0.983
normalized growth (locus YOL006C, strain TOP1, hits give low values): 0.761
normalized growth (locus YOL012C, strain htz1): 1.01
normalized growth (locus YOL147C, strain pex11, hits give low values): 0.986
normalized growth (locus YOR061W, strain CKA2, hits give low values): 0.976
normalized growth (locus YOR069W, strain VPS5, hits give low values): 0.983
normalized growth (locus YOR136W, strain idh2, hits give low values): 0.987
normalized growth (locus YOR144C, strain elg1, hits give low values): 0.973
normalized growth (locus YOR184W, strain ser1, hits give low values): 0.861 (active)
normalized growth (locus YOR316C, strain cot1, hits give low values): 0.976
normalized growth (locus YPL241C, strain CIN2, hits give low values): 0.982
normalized growth (locus YPR119W, strain clb2, hits give low values): 0.993
normalized growth (locus YPR141C, strain kar3, hits give low values): 0.995
normalized growth (locus YPR163C, strain tif3, hits give low values): 0.973
normalized growth (locus YPR167C, strain met16, hits give low values): 0.98
normalized growth (strain wtn01, hits give low values): 0.986
